Data published in PubChem BioAssay (EPA / NIEHS).
Records with an inconclusive call do not appear. Calls of active or inactive are those of the source. The calls were made as follows, unless noted: active = hit-call score of the fitted dose curve at least 0.9, where 1 is the maximum; inactive = score below 0.9.

How the values were obtained:
[1] = ACEA_ER_80hr: ACEA Biosciences xCELLigence Real-Time Cell Analysis on Estrogen Receptor Agonism for Proliferation (AID 2282667; active = hit-call score of the fitted dose curve at least 0.9, where 1 is the maximum); details: T47D proliferation, impedance (xCELLigence), 80 h
Method in brief: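 Impedance readout (RT-CES) of T47D proliferation at 80 h post-dose; gain of signal vs DMSO baseline. Compounds: 8 conc, 1:4 serial, top 100 uM final, ≤0.5% DMSO; biological duplicate.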

[2] = ATG_CRE_CIS: Attagene CIS-FACTORIAL HepG2 Assay for human cAMP Responsive Element (CRE) binding protein 3 (AID 2282926); details: HepG2 CRE cis-reporter, Attagene multiplexed mRNA; actives raise or lower the signal
Method in brief: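 Endogenous CRE-binding activity in HepG2 is reported through a cis-regulated transfected reporter. Following a day of exposure, mRNA levels are determined by reverse transcription PCR and fluorescent fragment analysis; fits run in both directions versus DMSO.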

[3] = target: CCAAT/enhancer-binding protein beta (Homo sapiens) (UniProt P17676); experiment: ATG_C_EBP_CIS: Attagene CIS-FACTORIAL HepG2 Assay for human CCAAT/Enhancer Binding Protein (C/EBP) beta (AID 2282927); details: HepG2 Attagene cis-factorial transcription factor reporter; actives raise or lower the signal
Method in brief: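 Following a 24 h incubation with test chemical, transfected HepG2 cells yielded RNA whose reporter transcripts were quantified by RT-PCR and fluorescent capillary electrophoresis, with DMSO serving as baseline for bidirectional fitting.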

[4] = ATG_CMV_CIS: Attagene CIS-FACTORIAL HepG2 Assay for human CMV (Internal Marker) (AID 2282928); details: HepG2 CMV promoter reporter, transcription factor profiling; actives raise or lower the signal;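 also: endpoint acts as a background internal control marker rather than a target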
Method in brief: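 Cell system: HepG2, transiently transfected multiple reporter units under cis promoters. Exposure: 24 h. Detection: RT-PCR, FAM labeling, HpaI digestion, capillary electrophoresis. Analysis: bidirectional, DMSO baseline.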

[5] = ATG_DR4_LXR_CIS: Attagene CIS-FACTORIAL HepG2 Assay for human Liver X Receptor (LXR), DR4 submotif (AID 2282929); details: HepG2 Attagene DR4 cis-reporter, mRNA transcription; actives raise or lower the signal
Method in brief: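 After transient transfection with multiplexed cis-promoter reporter units, HepG2 cells received test chemicals for 24 h. Reporter mRNA induction, detected by fluorescence after RT-PCR and capillary electrophoresis, was scored relative to DMSO.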

[6] = target: Aryl hydrocarbon receptor (Homo sapiens) (UniProt P35869); experiment: ATG_Ahr_CIS: Attagene CIS-FACTORIAL HepG2 Assay for human Aryl Hydrocarbon Receptor (Ahr) (AID 2282930); details: HepG2 AhR cis-factorial reporter transcription; actives raise or lower the signal
Method in brief: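 Values derive from bidirectional fitting against DMSO negative control. Underlying signal: cis-element reporter mRNA in transiently transfected HepG2, harvested 24 h post-dose and measured by RT-PCR plus capillary electrophoresis.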

Measured: AC50

CCAAT/enhancer-binding protein beta (Homo sapiens), sequence (P17676 whole entry, looked up): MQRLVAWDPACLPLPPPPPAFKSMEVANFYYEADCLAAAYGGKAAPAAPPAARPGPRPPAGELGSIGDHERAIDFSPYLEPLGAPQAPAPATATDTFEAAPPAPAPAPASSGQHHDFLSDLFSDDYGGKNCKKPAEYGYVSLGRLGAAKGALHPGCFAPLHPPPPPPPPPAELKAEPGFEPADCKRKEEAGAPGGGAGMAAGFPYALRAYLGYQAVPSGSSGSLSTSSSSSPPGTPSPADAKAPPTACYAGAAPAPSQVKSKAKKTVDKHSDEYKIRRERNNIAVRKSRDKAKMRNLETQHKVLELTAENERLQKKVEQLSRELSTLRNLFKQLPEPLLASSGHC
Aryl hydrocarbon receptor (Homo sapiens), sequence (P35869 whole entry, looked up): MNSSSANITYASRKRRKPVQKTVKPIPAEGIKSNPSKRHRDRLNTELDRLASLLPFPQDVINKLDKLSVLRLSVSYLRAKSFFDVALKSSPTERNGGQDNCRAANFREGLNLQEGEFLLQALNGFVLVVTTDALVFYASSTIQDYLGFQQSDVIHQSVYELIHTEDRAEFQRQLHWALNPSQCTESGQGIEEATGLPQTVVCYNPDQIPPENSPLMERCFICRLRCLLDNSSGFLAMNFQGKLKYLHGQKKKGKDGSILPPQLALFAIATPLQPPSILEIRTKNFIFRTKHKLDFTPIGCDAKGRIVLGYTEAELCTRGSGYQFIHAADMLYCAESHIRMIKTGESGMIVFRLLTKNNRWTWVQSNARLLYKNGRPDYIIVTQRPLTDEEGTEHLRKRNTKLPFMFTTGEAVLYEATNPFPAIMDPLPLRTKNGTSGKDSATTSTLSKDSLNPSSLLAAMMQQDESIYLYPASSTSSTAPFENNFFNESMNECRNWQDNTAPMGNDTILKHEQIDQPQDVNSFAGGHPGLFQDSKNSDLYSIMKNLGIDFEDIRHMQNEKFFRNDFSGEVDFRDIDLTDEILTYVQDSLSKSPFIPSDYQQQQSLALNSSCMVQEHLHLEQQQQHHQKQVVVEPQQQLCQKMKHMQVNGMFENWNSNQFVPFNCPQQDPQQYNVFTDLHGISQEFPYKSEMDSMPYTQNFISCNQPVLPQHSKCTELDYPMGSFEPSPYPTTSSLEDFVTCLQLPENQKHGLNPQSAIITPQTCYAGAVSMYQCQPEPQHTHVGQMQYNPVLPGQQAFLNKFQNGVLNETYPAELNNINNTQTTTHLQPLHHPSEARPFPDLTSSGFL

NC(=O)CF
inactive: [1]

COc1ccccc1OC
inactive: [1] | [2] | [3] | [4] | [5]

CNC(=O)O/N=C/C(C)(C)S(C)=O (stereo unspecified)
active: [5] 99.5 µM
inactive: [1] | [2] | [3] | [4]

CC(C)C1CCC(Cc2ccc(Cl)cc2)C1(O)Cn1cncn1 (stereo unspecified)
inactive: [1] | [2] | [3] | [4]
active: [5] 18.1 µM | [6] 3.08 µM

N#CCCO
inactive: [1] | [2] | [3] | [4] | [5] | [6]

P.[In]
active: [1] 0.101 µM

NN=C(N)N
inactive: [1]

N#Cc1ccccn1
inactive: [1] | [2] | [3] | [4] | [5] | [6]

CCC1(c2ccc(N)cc2)CCC(=O)NC1=O (stereo unspecified)
inactive: [1] | [2] | [3] | [4] | [5] | [6]

CCc1ccccc1N
inactive: [1] | [2] | [3] | [4] | [5]
active: [6] 67.2 µM

CC(C)c1cccc(C(C)C)c1O
inactive: [1] | [2] | [3] | [4] | [5] | [6]

ClC1=C(Cl)[C@]2(Cl)[C@@H]3[C@@H](Cl)[C@@H](Cl)C[C@@H]3[C@@]1(Cl)C2(Cl)Cl
inactive: [1] | [2] | [3] | [4] | [5]

CCCCCCCCC(=O)NCc1ccc(O)c(OC)c1
active: [5] 54.5 µM
inactive: [1] | [2] | [3] | [4]

COP(=S)(OC)Oc1c(Cl)cc(C)cc1Cl
inactive: [1] | [2] | [3] | [4] | [5] | [6]

CC(C#N)CCC#N (stereo unspecified)
inactive: [1] | [2] | [3] | [4] | [5] | [6]

CC1CCCCC1NC(=O)Nc1ccccc1 (stereo unspecified)
inactive: [1]

CC(C)=C[C@@H]1[C@@H](C(=O)OCc2coc(Cc3ccccc3)c2)C1(C)C
inactive: [1]

COc1cccc(C=O)c1
inactive: [1] | [2] | [3] | [4] | [5] | [6]

O=[N+]([O-])c1c(Cl)c(Cl)cc(Cl)c1Cl
active: [4] 45.3 µM
inactive: [1] | [2] | [3] | [5] | [6]

CC(C)OC(=S)S
inactive: [1]

Cc1ccc(N)cc1Cl
inactive: [1] | [2] | [3] | [4] | [5]

CCOC(=O)/C=C(C)/C=C/C[C@@H](C)CCCC(C)C
inactive: [1]
active: [2] 23.5 µM | [3] 179 µM | [4] 132 µM | [5] 53.5 µM

CCCCCCCCCCCCCCCC[n+]1ccccc1
active: [1] 0.081 µM

O=C(O)CCC(F)(C(F)(F)F)C(F)(F)F
inactive: [1]

C=CC#N
inactive: [1] | [2] | [3] | [4] | [5] | [6]

COP(=S)(OC)Oc1cc(Cl)c(Cl)cc1Cl
inactive: [1] | [2] | [3] | [4] | [5]
active: [6] 11.3 µM

CC(C)OC(=O)Nc1ccccc1
inactive: [1] | [2] | [3] | [4] | [5] | [6]

CCC[CH2][Sn]([CH2]CCC)([CH2]CCC)[O]C(=O)c1ccccc1
inactive: [1] | [2] | [4] | [5] | [6]
active: [3] 0.0581 µM

COP(=S)(OC)Oc1cc(Cl)c(Br)cc1Cl
inactive: [1]

O=P(O)(O)c1ccccc1
inactive: [1]

CNC
inactive: [1] | [2] | [3] | [4] | [5] | [6]

COc1ccc(C(O)(c2cncnc2)C2CC2)cc1 (stereo unspecified)
inactive: [1]

CC(=[OH+])/C=C(/C)[O-].CC(=[OH+])/C=C(/C)[O-].CC(=[OH+])/C=C(/C)[O-].[Fe]
inactive: [1] | [2] | [3] | [4] | [5] | [6]

O=S(=O)(c1ccc(Cl)cc1)c1ccc(Cl)cc1
inactive: [1] | [2] | [3] | [5] | [6]
active: [4] 16.5 µM

Clc1ccc(C2(Cn3cncn3)CC(Br)CO2)c(Cl)c1 (stereo unspecified)
active: [4] 99.5 µM | [5] 68.1 µM | [6] 27.6 µM
inactive: [1] | [2] | [3]

CCC(=O)c1ccccc1
inactive: [1] | [2] | [3] | [4] | [5] | [6]

O=C(CCl)CCl
active: [2] 24.7 µM | [4] 54 µM | [5] 23.3 µM
inactive: [1] | [3] | [6]

COS(=O)(=O)c1ccc(C)cc1
inactive: [1] | [2] | [3] | [4] | [5] | [6]

Oc1ccc(-c2ccccc2)cc1
inactive: [2] | [3] | [5] | [6]
active: [1] 10.5 µM | [4] 44.9 µM

CC(=O)C=C(C)C
inactive: [2] | [3] | [4] | [5] | [6]
active: [1] 10.8 µM

CCN(CC)C(=O)Cl
inactive: [1] | [2] | [3] | [4] | [5] | [6]

O=C(NCO)NCO
inactive: [1] | [2] | [3] | [4] | [5] | [6]

O=C1CCCN1
inactive: [1] | [2] | [3] | [4] | [5] | [6]

Cl/C=C\C[N+]12CN3CN(CN(C3)C1)C2
inactive: [1] | [2] | [3] | [6]
active: [4] 170 µM | [5] 41.7 µM

CC(Br)C(=O)O (stereo unspecified)
inactive: [1] | [2] | [3] | [4] | [5] | [6]

CN(CCCC(=O)c1cccnc1)N=O
inactive: [1] | [2] | [3] | [4] | [5] | [6]

CCNc1nc(NC(C)(C)C)nc(SC)n1
active: [4] 65.6 µM
inactive: [1] | [2] | [3] | [5] | [6]

CCOP(OCC)OCC
inactive: [1] | [2] | [3] | [4] | [5] | [6]

c1cc[c]([Hg][c]2ccccc2)cc1
inactive: [1] | [4] | [5] | [6]
active: [2] 22.6 µM | [3] 21.3 µM

O=C(Cc1ccccc1)c1ccccc1
inactive: [1] | [2] | [3] | [4] | [5] | [6]

COc1ccc(OC)c(C=O)c1
inactive: [1] | [2] | [3] | [4] | [5] | [6]

ClC(Cl)=C(Cl)C(Cl)=C(Cl)Cl
inactive: [1] | [3] | [4]
active: [2] 180 µM | [5] 100 µM | [6] 71.4 µM

O=C(Cl)c1ccc(Cl)cc1
inactive: [1] | [2] | [3] | [4] | [5] | [6]

CCOC(=O)CP(=O)(OCC)OCC
inactive: [1] | [2] | [3] | [4] | [5] | [6]

C1CCC(NC2CCCCC2)CC1
inactive: [1] | [2] | [3] | [4] | [5] | [6]

COP(=O)(OC)O/C(=C\Cl)c1cc(Cl)c(Cl)cc1Cl
inactive: [1] | [2] | [3] | [4] | [6]
active: [5] 58.2 µM

COc1ccc(C=O)cc1OC
inactive: [2] | [3] | [4] | [5] | [6]
active: [1] 15.7 µM

C=CCc1ccc(OC)cc1
inactive: [1] | [2] | [3] | [4] | [5] | [6]

CCSC(C)CC1CC(=O)C(C(CC)=NOC/C=C/Cl)=C(O)C1 (stereo unspecified)
inactive: [1] | [2] | [3] | [4] | [5]
active: [6] 28.4 µM

c1ccc(N=NNc2ccccc2)cc1
inactive: [1] | [2] | [3] | [4]
active: [5] 115 µM | [6] 5.92 µM

C[C@H]1CCCC(=O)CCC/C=C/c2cc(O)cc(O)c2C(=O)O1
active: [1] 0.00378 µM | [4] 31.1 µM | [6] 22.5 µM
inactive: [2] | [3] | [5]

O=C/C=C/c1ccccc1
inactive: [1] | [2] | [3] | [4] | [5] | [6]
